Source: PubChem (National Center for Advancing Translational Sciences (NCATS))
HepG2 viability: qHTS for Inhibitors of TGF-b: Cytotox Counterscreen; Potency, µM (highest dose often 46.1 µM), without a hit: at the top dose activity change, negative = cytotoxicity, actives largely listed as cytotoxic; AID 588856, 2011; 410,000 compounds, 0.76% hits; HepG2 CAGA-GFP viability, ATP luminescence, 18 h
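CellTiter-Glo luminescence gave cytotoxicity after 18 hours at 37 degrees C. The cells were HepG2 CAGA-GFP in 1% FBS DMEM, stimulated with 500 pg/mL TGF-beta after compound addition. %Activity was normalised to no-cell wells (complete cell-killing) and DMSO (no toxicity), and curves were fitted and classified.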
DT40 TDP1 no CPT: qHTS for Inhibitors of human tyrosyl-DNA phosphodiesterase 1 (TDP1): qHTS in cells in absence of CPT | DT40 Tdp1-/- hTDP1 cells, no CPT, ATP luminescence, 48 h | Potency, µM (doses to about 46.2 µM), for inactives: at the top dose activity change, negative = growth inhibition, most hits filed as inhibitors | 420,000 compounds, 15% hits; also: % is scaled to controls: 0 for no effect and ±100 for the full control effect; nearly all actives have a fitted effect of over 55% in size
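Luminescent ATP content (CellTiter-Glo) served as the growth readout. Knockout chicken DT40 cells expressing human TDP1 were exposed to compounds without camptothecin for a minimum 48 hr at 37 °C.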
HT1080NT lethal: qHTS for induction of synthetic lethality in tumor cells producing 2HG: qHTS for the HT-1080-NT fibrosarcoma cell line; HT-1080-NT fibrosarcoma viability, CellTiter-Glo ATP luminescence, 48 h; Potency, µM (series often up to 46.1 µM), without a hit: at the highest dose activity, negative = less viability, usual class: cytotoxic; 360,000 compounds, 1.6% hits; AID 686970, 2013;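 also: NT is the 2HG producing partner of a matched IDH1 knockdown line; 0% = DMSO-treated cells and -100% = media-only wells without cells; nearly all actives have a fitted effect of over 55% in size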
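A 48-hour cytotoxicity screen used HT-1080-NT cells plated 2 hours before compound delivery. ATP-based CellTiter-Glo luminescence measured viability, normalized to DMSO and no-cell controls.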
HT1080 IDH1KD tx: qHTS for induction of synthetic lethality in tumor cells producing 2HG: qHTS for the HT-1080-IDH1KD cell line; 360,000 compounds, 2% hits; Potency, µM (series often up to 46.1 µM), without a hit: top-dose activity, negative = toxicity, usual class: cytotoxic; AID 686971, 2013; HT-1080 IDH1 knockdown viability, ATP luminescence, 48 h;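 also: 0% = DMSO wells and -100% = cell-free medium wells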
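Viability of IDH1-knockdown HT-1080 fibrosarcoma cells was assessed by CellTiter-Glo after 48 h at 37 °C with titrated compound; concentration-effect curves were classified by fit quality and response size.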
TDP1 cell CPT: qHTS for Inhibitors of human tyrosyl-DNA phosphodiesterase 1 (TDP1): qHTS in cells in presence of CPT. chicken DT40 Tdp1-/-;hTDP1 cells + 20 nM CPT, ATP luminescence, 48 h. Potency, µM (series often up to 46.2 µM), for inactives: at the top dose activity change, negative = growth inhibition, hits mostly inhibitors. AID 686979, 2013. 420,000 compounds, 12% hits; also: % is scaled to controls: 0 for no effect and ±100 for the full control effect; nearly all actives have a fitted effect of over 55% in size
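Chicken DT40 Tdp1-/- cells complemented with human TDP1, 400 cells/well, exposed to compounds plus 20 nM camptothecin for at least 48 h at 37 C; viability read as ATP content by CellTiter-Glo luminescence.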
TGFb inhibitor: qHTS for Inhibitors of TGF-b; HepG2 CAGA-GFP TGF-b/SMAD3 reporter, GFP fluorescence, 18 h; TGF-beta stimulated, 500 pg/mL final; Potency, µM (titrated, usually from 46.1 µM), inactives show top-dose activity, negative = inhibition, hits mostly inhibitors; 410,000 compounds, 1.2% hits; AID 588855, 2011; also: % is scaled to controls: 0 for no effect and ±100 for the full control effect; nearly all actives have a fitted effect of over 65% in size
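Using HEPG2 CAGA-GFP reporter cells at 1000 cells/well, we pinned test compounds, stimulated with recombinant TGF-beta (500 pg/mL final) and measured total well GFP after 18 h.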
* = called active by the depositor; u = inconclusive; x = no result given; [ ] = remark or other dose. This is a sample that favours compounds with a hit; in the whole collection about 17% have one here. Calls follow the shape of the dose curve; as a rule, active = well fitted curve in the direction sought with a large enough effect; inconclusive = small, poorly fitted or top-dose-only effect, or another doubt; inactive = no such curve, though single readings can be large; an effect the other way counts as inactive or inconclusive. Potency is read from the fitted curve at half-maximal effect.

SMILES	HepG2 viability	DT40 TDP1 no CPT	HT1080NT lethal	HT1080 IDH1KD tx	TDP1 cell CPT	TGFb inhibitor
CCCCn1c(O)c(C(C)=NC(Cc2c[nH]c3ccccc23)C(=O)OC)c(=O)[nH]c1=O (configuration not stated)	-29%	-20%	4%	-4%	-2%	0%
O=C(c1ccc2c(c1)N(Cc1ccc(F)cc1Cl)C(=O)c1ccccc1S2)N1CCC2(CC1)OCCO2	-19%	23µM*	x	x	23µM*	11µM*
CC12CN3CCN(CC(C3)C1O)C2 (configuration not stated)	2%	-2%	11%	15%	-5%	31%
O=C(Nc1ccc(Cl)c(C(F)(F)F)c1)c1ccc2c(c1)CCN2S(=O)(=O)c1ccccc1	-21%	9.2µM*	x	x	9.2µM*	-21%
CN1CCN(c2ncnc3ccc(Br)cc23)CC1	-20%	u	-1%	1%	26µM*	0%
COc1ccc(CC(=O)Nc2ccc3c(C(F)(F)F)cc(=O)oc3c2)cc1OC	6%	-16%	10%	12%	-15%	14%
[Cl][In]([Cl])[Cl]	2%	-9%[92.5 µM]	x	x	u	4%
Nc1nc(SCCC(F)=C(F)F)n[nH]1	-23%	-2%	7%	17%	11%	0%
Cc1cccc(OP(=O)(NCc2ccccc2)Oc2cccc(C)c2)c1	-67%	26µM*	-11%	-17%	u	u
OC1(c2ccc(Cl)cc2)CCN(Cc2c[nH]c3ccccc23)CC1	-38%	16µM*	18µM*	18µM*	13µM*	u
CC(Cc1ccccc1)NC(=O)Cc1ccc([N+](=O)[O-])cc1 (configuration not stated)	-2%	-2%	0%	-3%	-17%	10%
C=C1C(C)C2C(Cc3ccccc3)NC(=O)C23C(OC(C)=O)C=CC(C)(O)CC(C)CC=CC3C1O (configuration not stated)	-20%	0.73µM*	-4%	u	0.46µM*	-19%
O=S(=O)(c1ccc(Nc2ccc(-c3ccc4c(c3)OCCO4)nn2)cc1)N1CCCC1	-15%	u	16µM*	u	u	-12%
COc1ccc2c(c1O)-c1c(OC)c(OC)cc3c1[C@H](C2)N(C)CC3	-16%	-3%	u	17%	-3%	-8%
O=C1CN=C(c2ccccc2)c2cc(Cl)ccc2N1	-34%	-7%	-15%	-1%	1%	-7%
CCCN(CC1CC1)CC(O)c1ccccc1 (configuration not stated)	3%	18µM*	2%	3%	16µM*	12%
C=CCN1C(=O)/C(=C/c2ccc(Br)s2)C(=O)NC1=S	-24%	21µM*	-2%	2%	u	u
Clc1ccc(C2(Cn3cncn3)OCCO2)c(Cl)c1	x	-23%	x	x	-4%	x
CCn1c(C)nc2cc(S(=O)(=O)Nc3ccc(C)cc3)ccc21	-15%	u	7%	2%	u	-7%
O=C1NC(=O)C2(CCN(S(=O)(=O)c3ccccc3)CC2)C(=O)N1	-14%	-15%	1%	10%	-2%	7%
COc1ccc(CN2CC=C(c3ccc(F)cc3)CC2)cc1Br	-38%	29µM*	-7%	-19%	u	u
CCOC(=O)[C@]12Cc3cc4c(cc3[C@H]1N(Cc1ccccc1)C(=O)c1ccccc12)OCO4	-10%	15µM*	-5%	-14%	u	u
CCCCCn1c(=O)c(C(=O)Nc2cc(C)ccn2)c(O)c2ccccc21	-2%	7.3µM*	23%	23%	7.3µM*	13%
CNc1ccc2nc3ccccc3[n+](C)c2c1	-1%	0.73µM*	21µM*	15µM*	1.2µM*	-8%
CC1(C)N(O)C(c2ccc(C(=O)O)cc2)=[N+]([O-])C1(C)C	x	-13%	x	x	9%	x
SMILES	HepG2 viability	DT40 TDP1 no CPT	HT1080NT lethal	HT1080 IDH1KD tx	TDP1 cell CPT	TGFb inhibitor
NC(=O)C(c1ccccc1)(c1ccccc1)[C@@H]1CCN(CCc2ccc3c(c2)CCO3)C1	x	19µM*	x	x	u	x
CC1(CCl)CN1S(=O)(=O)c1ccccc1 (configuration not stated)	-19%	u	-19%	u	18µM*	-7%
CCC(C(N)=O)N1CCCC1=O (configuration not stated)	x	-18%	x	x	u	x
CCOc1ccc(C2CC(c3c(O)n(C)c(=O)n(C)c3=O)=NN2)cc1 (configuration not stated)	1%	u	1%	11%	5%	-2%
O=C(Oc1ccccc1)N1CCC2(CCN(Cc3ccccc3)CC2)CC1	x	-8%	x	x	6%	x
OCCN1CCN(CC/C=C2/c3ccccc3Sc3ccc(Cl)cc32)CC1	-106%	23µM*	u	u	u	u
CCCNC(=O)C1(C)CCN(Cc2ccc3ccccc3c2Br)C1 (configuration not stated)	-19%	u	-22%	u	u	-9%
C=CCN=C(SCC(=O)c1ccc(Cl)cc1)c1c(O)n(C)c(=O)n(C)c1=O	-7%	u	-29%	u	u	-24%
CCOc1ccc(-c2nc3cc(NC(=O)COc4cccc(C)c4)ccc3o2)cc1	-20%	16µM*	x	x	3.7µM*	-1%
COc1ccc(-n2c(/C=C/c3ccc(O)c(O)c3)nc3ccccc3c2=O)cc1	-39%	18µM*	-11%	-9%	u	u
